Bioassay records from PubChem BioAssay.
KCNQ2 inh – blocks the rat KCNQ2 potassium channel; O88943; CHO-K1 KCNQ2, FluxOR thallium flux, 20 min; stronger effect = lower value; B-score at 10 µM; 1.1% of 310,000 active;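 active = fluorescence ratio B-score at most minus 3 library SDs, with starting brightness B-score within 2 library SDs, cut at about -5.5 in these data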
KCNQ2 pot – potentiators of rat KCNQ2 potassium channel. O88943. CHO-K1 KCNQ2, FluxOR thallium flux fluorescence; stronger effect = higher value. B-score at 10 µM. 0.54% of 310,000 active. AID 2239;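 active = fluorescence ratio B-score at least 3 SD of library B-scores, with initial fluorescence B-score within 3 of them, cut at about 5.3 in these data; same plate scores as AID 2156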;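 note: B-score of peak minus minimum over baseline fluorescence ratio after K+ and Tl+ stimulus; positive B-score means potentiation of KCNQ2 with more thallium influx and brighter signal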
Kir21 conf inh – confirmation of mouse Kir2.1 potassium channel inhibitors | shares compounds with KCNQ2 pot | Kir2.1-expressing cells, FluxOR thallium flux fluorescence; stronger effect = lower value | Tl flux remaining, % of negative control (stronger effect = lower value), % at 10 µM | 41% of 2,300 active | AID 2032;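 active = Primary-screen hit whose thallium flux fell at least 3 control SD below untreated wells in both duplicates, with normal baseline fluorescence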
HEK293 ctr – counter-screen for Kir2.1 inhibitors: effect in parental HEK293 cells; AID 2105; shares compounds with KCNQ2 pot; FluxOR thallium flux fluorescence; 0% = unstimulated blank wells; FluxOR signal as % of negative control (100 = no effect), % at 10 µM; 19% of 2,300 active;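 active = dye signal at least 3 control SD above or below untreated wells in both duplicates, raw fluorescence within 3, either direction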;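 note: percent is based on the flux ratio of peak minus minimum fluorescence over baseline F0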
CHO-K1 Tl ctr – parental CHO-K1 activity in KCNQ2 potentiator counter-screen; activity increase over 3SD of controls, % at 10 µM; AID 2282; 43% of 1,200 active; parental CHO-K1 cells, FluxOR thallium flux fluorescence; zero = vehicle mean+3SD, 100% = vehicle-minus-blank window; shares compounds with KCNQ2 pot;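 active = signal rise of at least 3 SD above the untreated control mean, in both duplicate wells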;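 note: counter screen of KCNQ2 potentiator hits so any rise reflects channel-independent effects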
KCNQ1 pot spec – selectivity of KCNQ2 potentiators: effect on human KCNQ1. CHO KCNQ1 stable, FluxOR thallium flux fluorescence; beyond 3SD, as % of vehicle-control signal. AID 2283. shares compounds with KCNQ2 pot. activation over 3SD threshold, % at 10 µM. 28% of 1,200 active;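 active = fluorescence ratio rise of at least 3 SD of vehicle wells above their mean, in both replicate wells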
KCNQ2 pot confirm – rat KCNQ2 channel potentiator confirmation | CHO-KCNQ2 cells, FluxOR thallium flux fluorescence | shares compounds with KCNQ2 pot | potentiation, less the hit threshold, % at 10 µM | 68% of 1,200 active;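 active = fluorescence ratio rising 3 SD or more over the vehicle control mean in both replicates, plus primary screen hit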;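 note: peak minus minimum thallium fluorescence divided by baseline after K/Tl stimulus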
Kir2-1 sel – mouse Kir2.1 off-target activity of KCNQ2 potentiators. activity over 3SD threshold, % at 10 µM. 2% of 1,200 active. AID 2345. HEK293 Kir2.1, FluxOR thallium flux fluorescence. shares compounds with KCNQ2 pot;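 active = fluorescence ratio rise of at least 3 SD above the vehicle-control mean, seen in both replicates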
KCNQ2 W236L MoA – KCNQ2 potentiators acting on retigabine-insensitive rat KCNQ2 W236L mutant. shares compounds with KCNQ2 pot. CHO KCNQ2-W236L, automated patch clamp current. current increase over 3SD of negative controls (%), stronger effect = higher value, % at 25 µM. 10% of 940 active;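 active = current increase at least 3 SD of the untreated controls above them in both duplicate recordings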
Target sequence (O88943 whole entry W236L, looked up): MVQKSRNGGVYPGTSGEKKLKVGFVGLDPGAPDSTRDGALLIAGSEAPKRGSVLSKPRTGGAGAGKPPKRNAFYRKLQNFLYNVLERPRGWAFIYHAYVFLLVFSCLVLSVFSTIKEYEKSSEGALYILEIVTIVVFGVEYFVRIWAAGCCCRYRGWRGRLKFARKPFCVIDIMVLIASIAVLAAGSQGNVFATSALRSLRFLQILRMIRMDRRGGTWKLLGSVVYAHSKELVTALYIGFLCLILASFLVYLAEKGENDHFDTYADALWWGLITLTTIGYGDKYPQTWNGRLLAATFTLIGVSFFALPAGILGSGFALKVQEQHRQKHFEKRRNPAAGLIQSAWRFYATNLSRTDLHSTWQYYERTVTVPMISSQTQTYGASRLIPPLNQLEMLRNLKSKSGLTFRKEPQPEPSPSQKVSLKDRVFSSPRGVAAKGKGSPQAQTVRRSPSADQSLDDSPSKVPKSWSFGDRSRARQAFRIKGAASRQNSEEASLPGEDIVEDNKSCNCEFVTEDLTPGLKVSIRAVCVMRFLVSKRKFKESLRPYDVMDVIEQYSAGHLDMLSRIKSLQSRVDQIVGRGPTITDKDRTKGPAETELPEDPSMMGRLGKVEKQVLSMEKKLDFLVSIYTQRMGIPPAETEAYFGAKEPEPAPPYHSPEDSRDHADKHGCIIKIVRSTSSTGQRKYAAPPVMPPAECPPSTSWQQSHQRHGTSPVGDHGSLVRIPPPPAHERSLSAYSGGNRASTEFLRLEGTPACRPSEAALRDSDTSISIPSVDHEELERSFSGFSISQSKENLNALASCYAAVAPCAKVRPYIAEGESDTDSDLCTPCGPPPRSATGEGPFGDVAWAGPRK
Hits are given with their value; i = inactive; nt = not tested or not shown; ! = not confirmed by another sample. Only some compounds are listed: those with a hit (about 1.6% of all), similar ones and a draw of the others.

SMILES	KCNQ2 inh	KCNQ2 pot	Kir21 conf inh	HEK293 ctr	others
N=c1c2c(ncn1CCCO)Oc1c(ccc3ccccc13)C2c1ccccc1 (stereo not drawn)	i	nt	nt	nt
Cc1ccc(NC(=O)C(C)OC(=O)Cc2c[nH]c3ccccc23)cc1 (stereo not drawn)	i	i	52.5%	i
COc1ccc2[nH]c3c(c2c1)CCN1C(=O)N([C@@H](C)C(=O)NCc2ccc(F)cc2)C(=O)[C@]31C	i	nt	nt	nt
O=C(CCNS(=O)(=O)c1ccccc1F)N1CCN(S(=O)(=O)c2cccc(F)c2)CC1	i	nt	nt	nt
Cc1cccc(C(CC(=O)NCc2ccco2)c2ccccc2)c1O (stereo not drawn)	i	i	nt	nt
CCOc1cc(CNCc2ccccc2)ccc1OCc1ccc(Cl)cc1	i	nt	nt	nt
Cc1c(Cl)cccc1-c1ccc(CNCc2ccccn2)o1	i	i	nt	nt
CC(=O)c1c(CSc2ccccc2)oc2ccc(O)c(CN(C)C)c12	i	nt	38%	64%
Cc1ccc(-c2cc(-c3ccccc3)[nH]c(=S)c2C#N)cc1	i	i	nt	nt
COC(=O)CSc1nnc(CNc2ccc(Cl)cc2)n1Cc1ccccc1	i	nt	nt	nt
CC(C)OCCCNC(=O)CN1C(=O)c2cccc3cccc1c23	i	nt	nt	nt
COc1cc(/C=C2\SC(=Nc3ccccc3)N(CCc3c[nH]c4ccccc34)C2=O)ccc1OC(C)C(=O)O (stereo not drawn)	i	nt	nt	nt
CN(C)CCCn1cnc2c(c1=N)C(c1ccccc1)c1ccc3ccccc3c1O2 (stereo not drawn)	i	nt	i	i
O=C(/C=C/c1cn(-c2ccccc2)nc1-c1cccnc1)N1CCCCC1	i	nt	nt	nt
O=C(Cn1c(=O)oc2ccccc21)Nc1ccc(F)cc1	i	i	nt	nt
CCN(CC)S(=O)(=O)c1ccc(-c2nnc(SC)o2)cc1	i	i	nt	nt
C/C(=N\NC(=O)c1c[nH]c2ccccc12)c1ccccn1	i	nt	nt	nt
CCOC(=O)c1nnn(-c2nonc2N)c1CSc1ccccc1	i	i	nt	nt
c1ccc(-c2nc3c(ccc4ccccc43)[nH]2)nc1	i	8.4	i	i	CHO-K1 Tl ctr=31;KCNQ1 pot spec=6.1;KCNQ2 pot confirm=47;Kir2-1 sel=i;KCNQ2 W236L MoA=i
COc1cccc(CN(C)C(=O)c2sccc2-c2ccccc2)c1OC	i	nt	nt	nt
CC(=O)c1ccc(-n2c(=O)[nH]c(=O)c3c(N)c(C(=O)c4ccc(Cl)cc4)sc32)cc1	i	nt	nt	nt
CC(=O)Oc1cc2c3c(c1)/C(=C1/SC(=S)NC1=O)C(=O)N3C(C)(C)C=C2C	i	6.84	i	i	CHO-K1 Tl ctr=i;KCNQ1 pot spec=12.0;KCNQ2 pot confirm=i;Kir2-1 sel=i
CCN(CC)P(=O)(Nc1ccc(C)cc1Br)c1ccc(N(C)C)cc1NC(=O)c1ccco1 (stereo not drawn)	i	nt	nt	nt
C#CCNC(=O)C1CCN(c2cc(C)nc(-c3ccccc3)n2)CC1	i	nt	nt	nt
CCCCCCCC/C=C\CCCCCCCC(=O)O	i	6.8	i	i	CHO-K1 Tl ctr=i;KCNQ1 pot spec=33;KCNQ2 pot confirm=i;Kir2-1 sel=i
SMILES	KCNQ2 inh	KCNQ2 pot	Kir21 conf inh	HEK293 ctr	others
Cc1cccc(OC(=O)Cn2c(C(F)(F)F)nc3ccccc32)c1	i	i	nt	nt
COc1ccc(C(C(=O)NC(C)(C)C)N(C(=O)CCC(=O)Nc2cc(C)on2)c2cccc(F)c2)cc1 (stereo not drawn)	i	5.6	i	i	CHO-K1 Tl ctr=i;KCNQ1 pot spec=i;KCNQ2 pot confirm=i;Kir2-1 sel=i
CC(=O)C1=C(C)NC(SCC(=O)c2ccc(Cl)cc2)=C(C#N)C1c1ccco1 (stereo not drawn)	i	12	i	i	CHO-K1 Tl ctr=i;KCNQ1 pot spec=17;KCNQ2 pot confirm=i;Kir2-1 sel=i
COc1ccc(C(C)NCCC(c2ccc(OC(C)C)cc2)c2ccccc2OC)cc1 (stereo not drawn)	-6.6	i	56.5%	i
COCCCN(CC(=O)O)S(=O)(=O)c1cccc(Cl)c1	i	i	nt	nt
Cc1ccc(NC(=S)N2CCN(c3ncccn3)CC2)c(C)c1	i	i	nt	nt
O=C(Nc1nccs1)c1ccc(COc2c(F)c(F)cc(F)c2F)cc1	i	i	nt	nt
Cc1nnc(NC(=O)c2nc(S(=O)(=O)Cc3ccccc3)ncc2Cl)s1	i	14	i	i	CHO-K1 Tl ctr=3.1;KCNQ1 pot spec=46;KCNQ2 pot confirm=58;Kir2-1 sel=i;KCNQ2 W236L MoA=23%
CCN(CC)c1ccc(NC(=S)NC(=O)c2ccco2)cc1	i	11	i	204%	CHO-K1 Tl ctr=i;KCNQ1 pot spec=i;KCNQ2 pot confirm=28;Kir2-1 sel=i;KCNQ2 W236L MoA=i
CCOC(CNC(=O)c1ccc2c(c1)ncn2-c1ccccc1OC)OCC	i	nt	nt	nt
Cc1cc(N2CC(C)OC(C)C2)nc2ccccc12 (stereo not drawn)	i	nt	nt	nt
COc1ccc(C[C@H]2CN3C(=NC[C@@H]3C(C)C)N2CCNC(=O)c2ccc(C)c(Br)c2)cc1	i	nt	49%	i
COc1ccc(CNCCC(c2ccc(OC(C)C)cc2)c2ccccc2OC)cc1OC (stereo not drawn)	i	nt	nt	nt
S=c1[nH]c(-c2ccccc2)cs1	i	11	i	147%	CHO-K1 Tl ctr=9.5;KCNQ1 pot spec=i;KCNQ2 pot confirm=66;Kir2-1 sel=i;KCNQ2 W236L MoA=i
Cc1ccc(S(=O)(=O)NCCSc2nnnn2-c2ccccc2)cc1	i	i	68%	i
CCOC1(c2ccccc2)CC1C(=O)N/N=C/c1cccc([N+](=O)[O-])c1 (stereo not drawn)	i	nt	nt	nt
O=C(CCCOc1ccccc1)Nc1ccc(Cl)cn1	i	i	nt	nt
COc1ccc(/C=N/Nc2cc(C)nc3c(C)cccc23)cc1	i	nt	nt	nt
CN(NS(=O)(=O)c1ccc(Cl)cc1)c1ncc(C(F)(F)F)cc1Cl	i	i	58%	i
CO/N=C(/COc1ccc(F)cc1)c1ccc(OC)cc1	i	nt	nt	nt
COc1ccc(NC(=O)COc2cccc(-n3cnnn3)c2)cc1Cl	i	i	nt	nt
COc1ccc(-n2ncc3c2CC(C)(C)CC3NC(=O)c2cn[nH]c2)cc1 (stereo not drawn)	i	nt	nt	nt
CCNc1nc(NC(C)C)nc(SCCOC(=O)c2ccccc2)n1	i	nt	nt	nt
O=C(c1cccc(C(F)(F)F)c1)C1CCCN(C(=O)CCCN2CCCC2=O)C1 (stereo not drawn)	i	nt	nt	nt
Cc1cc(-c2nnc(SCC(=O)Nc3cccc(Cl)c3)n2N)n[nH]1	i	i	nt	nt
SMILES	KCNQ2 inh	KCNQ2 pot	Kir21 conf inh	HEK293 ctr	others
COCCNC(=O)Cn1nc(-c2ccc(C)cc2)ccc1=O	i	nt	nt	nt
CC1CCCN(C(C(=O)Nc2ccc3c(c2)OCCO3)c2ccccc2)C1 (stereo not drawn)	i	nt	nt	nt
O=C(CCC(=O)N1CCOc2ccc(Cl)cc21)NCCCN1CCC(Cc2ccccc2)CC1	i	nt	i	i
Oc1c(CN2CCOCC2)cc(COCc2ccccc2)c2cccnc12	i	11	i	i	CHO-K1 Tl ctr=i;KCNQ1 pot spec=i;KCNQ2 pot confirm=26;Kir2-1 sel=i;KCNQ2 W236L MoA=i
C=CCSc1cc(C)nc2c(-c3ccccc3)c(C)nn12	i	nt	nt	nt
O=C(OCn1ncc(Br)c(Br)c1=O)c1ccccc1Cl	i	nt	nt	nt
